A short description of test [1]: NCI Yeast Anticancer Drug Screen. Data for the rad50 strain (AID 155).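 Further: 0% = growth of vehicle-only cultures of the same strain.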 The note with it: S. cerevisiae rad50 strain growth inhibition; at 50.0 µM; stronger effect = higher value. The gist of the method: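 Readout: growth inhibition relative to vehicle-treated cultures. Compound exposure was carried out in a genetically defined yeast strain deficient in DNA damage repair.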

Test [2] is described as follows: NCI Yeast Anticancer Drug Screen. Data for the mec2-1 strain (AID 157). The note with it: S. cerevisiae mec2-1 strain, at 50.0 µM, stronger effect = higher value. The gist of the method:
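Growth inhibition is read against vehicle-treated controls after compound exposure of the mec2-1 yeast strain, which is defective in DNA damage repair or cell cycle control.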

The nature of test [3]: NCI Yeast Anticancer Drug Screen. Data for the sgs1 mgt1 strain (AID 161).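 Further: 0% = growth of cultures given vehicle only.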 The note with it: S. cerevisiae sgs1 mgt1 strain, at 50.0 µM, stronger effect = higher value. Summed up:
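This yeast growth screen uses a strain with defined DNA-repair lesions; compound-treated growth is compared with vehicle-treated growth.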

The nature of test [4]: NCI Yeast Anticancer Drug Screen. Data for the cln2 rad14 strain (AID 165).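 Further: 0% = growth equal to vehicle treated cultures.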 The note with it: S. cerevisiae cln2 rad14 strain, at 50.0 µM, stronger effect = higher value. Summed up: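 Growth inhibition, relative to vehicle-treated controls, is the read-out. The test organism is a yeast strain with defined genetic alterations, cln2 rad14.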
A short description of test [5]: NCI Yeast Anticancer Drug Screen. Data for the bub3 strain (AID 167). The note with it: S. cerevisiae bub3 mutant strain, at 50.0 µM, stronger effect = higher value. The gist of the method: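 Readout: yeast growth inhibition, expressed relative to vehicle-only wells. The test organism is a mutant strain from a panel with lesions in DNA repair or checkpoint genes.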
Test [6] can be described thus: NCI Yeast Anticancer Drug Screen. Data for the mlh1 rad18 strain (AID 175). The note with it: S. cerevisiae mlh1 rad18 strain growth inhibition; at 50.0 µM; stronger effect = higher value. The gist of the method: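 Cells of a genetically altered yeast strain, deficient in DNA damage repair, were treated with compound. Their growth was then compared with that of vehicle-treated cultures to give inhibition.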

Several values for one entry are separate records, joined by “and”; a condition that tells them apart may be missing. Equal entries are not always repeated. The panel holds about 79,000 compounds, 15% with a hit somewhere; the sample as a whole holds those more often. A structure can be active in one record and inactive in another. Activity calls are given as the source filed them. No stated cut-off is given here; in the data, active means growth inhibition above about 70%; inactive means the rest.

Turning to `CC(=O)OCC1OC(n2c(N)c(C#N)c(C)c(C#N)c2=S)C(OC(C)=O)C(OC(C)=O)C1OC(C)=O` (stereo unspecified), the growth inhibition in test [1] is -25.4% (inactive) and -28% (inactive); in test [2], -13% (inactive) and -5.75% (inactive); in test [3], -7.1% (inactive) and -10.7% (inactive); in test [4], -30.7% (inactive) and -44.5% (inactive); in test [5], 3.55% (inactive) and -1.5% (inactive); in test [6], -1.85% (inactive) and -27.7% (inactive).

Regarding `NCCCNCCSSC/C=C\CSSCCNCCCN`, the growth inhibition in test [1] is 1.9% (inactive) and -5.5% (inactive); in test [2], -15.6% (inactive) and -4.85% (inactive); in test [3], 1.8% (inactive) and -15.3% (inactive); in test [4], 1.15% (inactive) and -16.8% (inactive); in test [5], 7.85% (inactive) and -2.3% (inactive); in test [6] it was 11.3% (inactive) and 1.45% (inactive).

On to `NC(N)=NC(N)=Nc1ccc(S(N)(=O)=O)cc1`, for which the growth inhibition is 21.6% (inactive) and 10.5% (inactive) in test [1]; 14.7% (inactive) and 4.3% (inactive) in test [2]; 13.4% (inactive) and 14.7% (inactive) in test [3]; -13.8% (inactive) and -48.6% (inactive) in test [4]; 34.2% (inactive) and -9.8% (inactive) in test [5]; 34.2% (inactive) and 18.5% (inactive) in test [6].

For `Cc1ccc(C(O)c2nnc(C(O)c3ccc(C)cc3)nn2)cc1` (stereo unspecified), the growth inhibition in test [1] was 11.2% (inactive) and 33.9% (inactive); in test [2] it was 11.6% (inactive) and 29% (inactive); in test [3] it was -3.55% (inactive) and 71% (active); in test [4] it was 9.45% (inactive) and 16.4% (inactive); in test [5], 18.9% (inactive) and 21.2% (inactive); in test [6], 18.8% (inactive) and 40.5% (inactive).

Regarding `Cc1cccc(OC(=O)Cc2ccccc2)c1`, the growth inhibition in test [1] is -17.1% (inactive) and -34.1% (inactive); in test [2], -14.6% (inactive) and -8.2% (inactive); in test [3], -6.1% (inactive) and -8.35% (inactive); in test [4], -9.45% (inactive) and -38% (inactive); in test [5] it was 13.6% (inactive) and -12.9% (inactive); in test [6] it was -16.2% (inactive) and -8% (inactive).

With `CC1OC(n2cnc3c(N)ncnc32)C(O)C1O` (stereo unspecified), the growth inhibition in test [1] was -3.75% (inactive) and 14.4% (inactive); in test [2] it was 8.1% (inactive) and -3.35% (inactive); in test [3], 2.5% (inactive) and -12.4% (inactive); in test [4] it was -53.2% (inactive) and 5.3% (inactive); in test [5], 0.85% (inactive) and -1% (inactive); in test [6] it was -0.4% (inactive) and -13.8% (inactive).

For `Nc1ncnc2c1ncn2C1(CO)OC(CO)C(O)C1O` (stereo unspecified), the growth inhibition in test [1] is 13.7% (inactive) and 3.2% (inactive); in test [2], -9.1% (inactive) and -6.15% (inactive); in test [3], -13.9% (inactive) and -0.2% (inactive); in test [4] it was -0.65% (inactive) and -23.2% (inactive); in test [5], 5% (inactive) and 19.4% (inactive); in test [6], 11.2% (inactive) and -1.25% (inactive).

Consider `CC(CCC(=O)O)C(=O)O` (stereo unspecified), for which the growth inhibition in test [1] is -16% (inactive) and 17.4% (inactive); in test [2], -7.65% (inactive) and -15.8% (inactive); in test [3], -8.6% (inactive) and -4.6% (inactive); in test [4], -5.7% (inactive) and 0.25% (inactive); in test [5] it was 4.95% (inactive) and 11.3% (inactive); in test [6] it was -8.5% (inactive) and 9.8% (inactive).

As for `CC(C)(O)CN/C=C(\C(=O)OC(C)(C)C)N1C(=O)c2ccccc2C1=O`, the growth inhibition in test [1] is 17.1% (inactive) and -17% (inactive); in test [2], 3% (inactive) and -6.7% (inactive); in test [3] it was 13.8% (inactive) and -5.45% (inactive); in test [4], -39% (inactive) and -11.5% (inactive); in test [5], -1.65% (inactive) and -4.95% (inactive); in test [6] it was 2.8% (inactive) and 17.6% (inactive).

Regarding `OCC(O)C(O)C1OC(O)C(O)C(O)C1O` (stereo unspecified), the growth inhibition is 1.1% (inactive) and -15.8% (inactive) in test [1]; 0.45% (inactive) and -15.2% (inactive) in test [2]; 3.1% (inactive) and -4.25% (inactive) in test [3]; -8.25% (inactive) and -17.1% (inactive) in test [4]; 0.25% (inactive) and -1.65% (inactive) in test [5]; 7.85% (inactive) and -7.65% (inactive) in test [6].

Take `[B]C(=O)NC(CC(C)C)C(=O)NC1c2ccsc2C(=O)C1O` (stereo unspecified) (tested in a mixture with another compound): the growth inhibition in test [1] was 3.05% (inactive) and 4.2% (inactive); in test [2] it was 18.6% (inactive) and 22.4% (inactive); in test [3], 12.1% (inactive) and 2.9% (inactive); in test [4], 2.9% (inactive) and 16.6% (inactive); in test [5], 32.3% (inactive) and 33.1% (inactive); in test [6], -16.1% (inactive) and -21.4% (inactive).

In the case of `CN(C)CC(O)c1cc2ccccc2c2ccccc12` (stereo unspecified), the growth inhibition in test [1] is 3.3% (inactive) and -1.9% (inactive); in test [2], 22.6% (inactive) and -10.7% (inactive); in test [3], 3.4% (inactive) and -2.3% (inactive); in test [4], -8.8% (inactive) and -32.2% (inactive); in test [5], 18.4% (inactive) and -5.5% (inactive); in test [6], 8.65% (inactive) and -14.2% (inactive).

Turning to `CC(=O)OCC1OC(CCC#N)C(OC(C)=O)C(OC(C)=O)C1OC(C)=O` (stereo unspecified), the growth inhibition in test [1] is 10.7% (inactive) and 1.7% (inactive); in test [2] it was 15.5% (inactive) and 14.2% (inactive); in test [3] it was 17.4% (inactive) and 2.35% (inactive); in test [4], -12% (inactive) and -1.35% (inactive); in test [5], 9.3% (inactive) and -4.05% (inactive); in test [6] it was 13.6% (inactive) and 11.3% (inactive).

`CC1CCOS(=O)O1` (stereo unspecified): the growth inhibition in test [1] is 6.55% (inactive) and -13.5% (inactive); in test [2] it was -15% (inactive) and 6.9% (inactive); in test [3], 19.1% (inactive) and -9.65% (inactive); in test [4] it was 12.1% (inactive) and 11.6% (inactive); in test [5] it was -4.45% (inactive) and 7.7% (inactive); in test [6], 18.2% (inactive) and -7% (inactive).

As for `CC(CC(=O)O)C(C(=O)O)C(=O)O` (stereo unspecified), the growth inhibition in test [1] is 0.4% (inactive) and 7.6% (inactive); in test [2], -25.9% (inactive) and 2.4% (inactive); in test [3] it was -33.5% (inactive) and -16.6% (inactive); in test [4], -32.2% (inactive) and 0.4% (inactive); in test [5], -21.8% (inactive) and 8.7% (inactive); in test [6], -18.3% (inactive) and -7.75% (inactive).

In the case of `O=[N+]([O-])c1ccc2c(c1)C(=Nc1ccccc1)c1cccc([N+](=O)[O-])c1-2`, the growth inhibition in test [1] is 6.55% (inactive) and -21.9% (inactive); in test [2], 16.2% (inactive) and -12.8% (inactive); in test [3], 15.6% (inactive) and -6.05% (inactive); in test [4] it was -36.9% (inactive) and -24.8% (inactive); in test [5] it was 8.8% (inactive) and 8.9% (inactive); in test [6], 20.3% (inactive) and -26.3% (inactive).

The values are drawn from PubChem BioAssay (NCI).
